Experimental data reported in PubChem BioAssay AID624202 (National Center for Advancing Translational Sciences (NCATS), 2012).
Among all 380,000 compounds or so, about 4,000 (1.1%) were called active. Inconclusive results (about 3%) are left out. The sample holds actives, similar compounds and a random draw of the others, so the mix is not that of the screen. A number with no mark means an inactive call. The call rests on the fitted dose curve; in most records, active means well fitted activation curve with a large enough effect; inconclusive means small, poorly fitted or top-dose-only effect; inactive means no such curve, though single readings can be large or run the other way.

Assay: qHTS Assay to Identify Small Molecule Activators of BRCA1 Expression; further: nearly all actives have a fitted effect of over 80% in size
Conditions: MCF7-BRCA1-FFLuc reporter, luminescence, 48 h; series mostly up to 46.1 µM; activation: at the top concentration
In short: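 First, MCF7-BRCA1-FFLuc cells (2000/well) attach for 2 h; next, compounds are pin-added and incubated 48 h at 37 °C; finally, luciferase reagent is added and luminescence read after 15 min.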
Potency means the concentration at half of the fitted maximal effect.

Structure (SMILES) | activation | Potency
CC(C)Oc1ccc(CNC(=O)C2CCN(c3nc4ccccc4n(C)c3=O)CC2)cc1 | -1.95% | 
O=C(CN1CCCCCC1)Nc1ccc(Cl)cc1F | -8.5% | 
Cc1nc(-c2ccccc2)sc1C(=O)/C=C/N(C)C |  | 11.2 µM (active)
COC(=O)/C=C/C(=O)NCc1ccco1 | 7.24% | 
CN(C)/C=C/C(=O)c1cnc2sccn2c1=O | -21.1% | 
O=C(Nc1ccc2nc3n(c(=O)c2c1)CCCC3)c1ccc(Cl)nc1 | -1.17% | 
Cn1c(CCN2CCCCCC2)nc2cc(NC(=O)Nc3ccccc3)ccc21 |  | 7.94 µM (active)
CC(=O)Nc1cccc(-c2cc(NC(C)=O)c3ncc(-c4ccccc4)n3c2)c1 | -10.9% | 
CCCN(CCC)C(=O)C(Cc1ccccc1)NS(=O)(=O)c1ccc2c(c1)c(=O)n(C)c(=O)n2C (centres undefined) | 0% | 
Cc1ccc(-n2c(C)cc(/C=C(\C#N)C(=O)NCC3CCCO3)c2C)cc1 (centres undefined) |  | 2.51 µM (active)
Cn1c(=O)cc(OCC(=O)N2CCN(c3ccccc3)CC2)c2ccccc21 | 0.73% | 
COc1ccc(Cc2nc3ccc(C(=O)NCc4ccc(OC)cc4OC)cc3o2)cc1 | -11.6% | 
COc1cccc(C(O)c2nc(-c3ccc(C)c(C)c3)cs2)c1 (centres undefined) | 35.3% | 
O=C(Nc1cccc2cccnc12)C(F)(F)F | 32.5% | 
CC(Oc1ccc(Cl)cc1)C(=O)OCC(=O)Nc1ncc(Cl)cc1Cl (centres undefined) | 33.4% | 
CCCN(CCC)c1ccc(C(O)c2nnc(-c3ccccc3)o2)cc1 (centres undefined) | 24.9% | 
O=C(NCCc1ccccc1)C1CC1 | 32.3% | 
CC(=O)C1=C(C)NC(=O)NC1c1ccc2c(c1)OCO2 (centres undefined) | -1.73% | 
Cc1ccc(C(=O)Nc2ccc(OCc3cc(=O)n4c(C)csc4n3)cc2)cc1 | 11.9% | 
CN(C)C1=C2C=CC=CC2/C(=C2/C=Cc3ccccc32)C=C1 (centres undefined) | -38.7% | 
Cc1ccc(NC(=O)CSCC(=O)NC2CCCCC2)cc1 | 17.2% | 
COc1ccc(-c2cc(C(F)(F)F)nc(SCC(=O)N(C)Cc3ccccc3)n2)cc1OC | -44.2% | 
Cc1ccccc1CNC(=O)c1ccc(NC(=O)N2CCCCc3ccccc32)cc1 | 0% | 
CNCCCOc1cc2nc(N3CCCN(C)CC3)nc(NC3CCN(C)CC3)c2cc1OC | 0.186% | 
NS(=O)(=O)c1ccc(NC(=O)CSc2nnc3c(n2)[nH]c2ccccc23)cc1 | 0% | 
CCOC(=O)c1c(NC(=O)CSc2cn(CCNC(=O)c3cccc(C(F)(F)F)c3)c3ccccc23)sc2c1CCC2 | 10.6% | 

Structure (SMILES) | activation | Potency
Cc1ccccc1C(=O)Nc1cc(C)c(O)c(-c2nc3ccccc3o2)c1 | 4.2% | 
O=C(OCc1ccc(-c2ccccc2)cc1)c1cccc(O)c1 | 83.1% | 
CC1(C)C=Cc2c(ccc3c2OC[C@@H](c2ccc(O)cc2O)C3)O1 |  | 11.2 µM (active)
CC1=C(C(=O)OCC2CCCCC2)C(c2c(F)cccc2Cl)CC(=O)N1 (centres undefined) | 11.3% | 
CC(=O)Nc1ccc(NC(=O)CN2CCCC(C)C2)c(Cl)c1 (centres undefined) |  | 11.2 µM (active)
Cc1ccc(-n2nnnc2CNC(=O)c2ccccc2C)cc1C | -4.16% | 
COc1ccc(Cl)cc1C(=O)Nc1ccc(N(C)C(C)=O)cc1 | -8.57% | 
CCOC(=O)N1CCN(S(=O)(=O)c2ccc(C(=O)Nc3ccc(F)cc3F)cc2)CC1 | -70.1% | 
Cc1ccc(NC(=O)c2ccco2)cc1 |  | 7.94 µM (active)
Cc1ccc(/C=N/NC(=S)NC2CCCCC2)o1 |  | 4.47 µM (active)
CNC(=O)c1sc(Nc2ccc(OCc3ccccc3)cc2)nc1C | -32.3% | 
CN(C(=O)CSc1nc2ccccc2n1Cc1ccccc1C#N)c1ccccc1 | 0% | 
O=C(CSc1nc(=O)n(Cc2cccnc2)c2c1CCC2)Nc1ccc(F)cc1F | -12.5% | 
CCN(CCCNC(=O)c1c(C)oc2ncn(CC(C)C)c(=O)c12)Cc1ccccc1 | 0% | 
COc1cc(OC)c(C2C=C(C(=O)O)Nc3ncnn32)cc1OC (centres undefined) | 10.8% | 
Cc1cc2nc(SCCN3CCOCC3)[nH]c2cc1C |  | 4.47 µM (active)
Cn1cccc1C(=O)OCC(=O)c1ccc(Br)s1 |  | 8.91 µM (active)
Cc1sc(NC(=O)C2=COCCO2)c(C#N)c1C |  | 12.6 µM (active)
Cc1[nH]c2ccccc2c1SCC(=O)Nc1nccs1 | 79.8% | 
CCOC(=O)CNc1nc(Cl)nc(Nc2ccccc2)n1 |  | 15.8 µM (active)
Cc1ccc(OCC(=O)OCc2cc(=O)n3nc(C4CC4)sc3n2)cc1 | 0% | 
Cc1csc(NCC(=O)c2c[nH]c3ccccc23)n1 | 14% | 
Cc1cccc(C(=O)OC(C)CN2CCN(C)CC2)c1 (centres undefined) |  | 8.91 µM (active)
COc1ccc2c(c1)CCc1c(C(=O)N3CCc4ccccc4C3)noc1-2 | 28.8% | 
CCOc1ccc(NC(=O)c2ccc(NC(=O)CN3C(=O)C(=O)N(CC(C)C)C3=O)cc2)cc1 | 38.8% | 
CC(C)Cc1cc(C(=O)NCCc2ccccc2)no1 |  | 5.01 µM (active)

Structure (SMILES) | activation | Potency
COc1ccc(-c2nn3c(=O)cc(CN4CCN(C(=O)c5ccc(OC)c(OC)c5)CC4)nc3s2)cc1 | 0% | 
COc1ccc(Nc2nc(NCc3ccco3)nc(N/N=C/c3ccccc3Cl)n2)cc1 | 65.1% | 
Cc1ccnc(NC(=O)CCC(=O)N(CC(=O)NCc2ccccc2)Cc2ccco2)c1 | -1.62% | 
O=C(Nc1ccc([N+](=O)[O-])cc1)C1CC12CCC2 (centres undefined) | 62% | 
Cc1cc(C)cc(-n2ccnc2SCC(=O)Nc2nc3ccccc3s2)c1 | 9.67% | 
COc1ccc(-n2cnc3cc(NCc4ccco4)ccc32)cc1 |  | 8.91 µM (active)
Cn1c(=O)c2c(nc(Oc3ccc(C#N)cc3)n2Cc2ccc(Cl)cc2Cl)n(C)c1=O | 15% | 
O=C(CSc1nnc(SCc2ccc(Cl)cc2)s1)N/N=C/c1ccccc1Cl | 11.2% | 
Nc1nc(SCc2cccc(Br)c2)n[nH]1 | -2.4% | 
Cc1ccc(NC(=O)c2csc3c2CCCC3)cc1 |  | 12.6 µM (active)
CCC(CC)c1nnc(NC(=O)C2CCN(C(=O)c3ccco3)CC2)s1 | -18.7% | 
CCN(CC)CCNC(=O)c1cc2c(=O)oc3ccc(C)cc3c2s1 | 6.45% | 
O=C(NCCN1CCCC(O)C1)c1cc(COc2c(F)cccc2F)on1 (centres undefined) | 5.2% | 
COc1ccc(C(=O)NCc2nnc(SCC(=O)Nc3cccc(OC)c3)o2)cc1 | 10.8% | 
COc1ccccc1Nc1ncc(C(C)=O)c(C)n1 |  | 10 µM (active)
Cc1cc(C)c(NC(=O)Cn2c(SCC(=O)NCc3ccccc3)nc3ccccc32)c(C)c1 | 0% | 
CN(C)C(CNC(=O)c1cc2ccccc2o1)c1ccccc1 (centres undefined) | -8.03% | 
COc1cccc(CNC(=O)c2ccc3c(Cl)c4c(nc3c2)CCCC4)c1 | 10.5% | 
Cc1c(C(=O)NCCCc2ccccc2)cccc1[N+](=O)[O-] | -6.52% | 
CCC1=Nc2cc(C(=O)NCC(C)c3ccccc3)ccc2Sc2ccc(C)cc21 (centres undefined) | -70.2% | 
COc1ccc(-c2nc3ccccc3o2)cc1NC(=O)c1cc([N+](=O)[O-])ccc1N1CCOCC1 | 11.7% | 
O=C(Nc1ccc(Br)cc1)c1ccc(Br)c(S(=O)(=O)NCc2ccccc2)c1 | -67% | 
O=C(CSc1nnc(-c2c[nH]c3ccccc23)o1)c1ccccc1 |  | 12.6 µM (active)
O=C(Cn1ncc(N2CCCC2)c(Br)c1=O)c1ccc(Cl)cc1 |  | 1.41 µM (active)
CC(=O)c1cc(-c2ccccc2)n(CCC(=O)NC2CCCCCC2)c1C | -25.7% | 
Cc1ccc2[nH]cc(CCCN3C(=O)c4ccccc4C3=O)c2c1 | 43.5% | 

Structure (SMILES) | activation | Potency
CCNC(=O)c1sccc1-n1cccc1 | -2.78% | 
CCc1ccc(CNC(=O)c2cc3cc4ccc(OC)cc4nc3o2)cc1 | -7.1% | 
Cc1ccc(NC(=S)NC2CCCC2)cc1 |  | 10 µM (active)
COc1ccccc1C(=O)NC(=S)NC12CC3CC(CC(C3)C1)C2 | -12.5% | 
Cc1cccc(-c2nnc(SC(C)C(=O)Nc3ccccc3)n2C)c1 (centres undefined) | 117% | 
COc1ccc(CCNC(=O)C(=O)Nc2ccc3nc4n(c(=O)c3c2)CCCCC4)cc1OC | 42.2% | 
O=C(Nc1ccc2nc(SCC(=O)N3CCc4ccccc43)sc2c1)c1ccccc1F | 1.78% | 
COc1ccc(CCNc2nc(-c3ccc(F)cc3)cc(C(F)(F)F)n2)cc1OC | -34.7% | 
COc1ccc(CCNC(=O)CCCCn2c(=O)c3ccccc3n(Cc3ccccc3)c2=O)cc1OC | 0% | 
O=C(c1cccc(Cl)c1)N1CCN(CCc2ccncc2)CC1 | 9.44% | 
COc1ccc(COCC(O)CN2CCC(C(N)=O)CC2)cc1 (centres undefined) | -22.9% | 
CN(C(=O)CSc1nnc(-c2c[nH]c3ccccc23)o1)C1CCS(=O)(=O)C1 (centres undefined) | -6.49% | 
Cc1ccc(S(=O)(=O)N2CCN(c3nc(-n4cnc5ccccc54)nc4ccccc34)CC2)cc1 | 1.6% | 
C/C(=N\NC(=S)NC1CCCCC1)c1ccc(C)o1 | 41.7% | 
O=C(CCS(=O)(=O)c1ccccc1)NC1CCCC1 |  | 10 µM (active)
c1ccc(Cn2nnc3c(N4CCCCC4)ncnc32)cc1 | 32% | 
CCOc1ccc(NC(=O)Cn2c(=O)n(CCCC(=O)NCc3ccc4c(c3)OCO4)c(=O)c3ccccc32)cc1 | 7.21% | 
O=C(C1CCCN(S(=O)(=O)c2cccc3nonc23)C1)N1CCN(c2ccccc2F)CC1 (centres undefined) | 20% | 
COc1ccc2c(c1)c(N1CCCC1=O)c(C(=O)Nc1ccccc1C(F)(F)F)n2C | -15.9% | 
Cc1ccc(Cc2nc3ccccc3nc2SCC(=O)Nc2cccc(C(F)(F)F)c2)cc1 | 0.931% | 
Cc1ccc2nc(-c3cccc(Br)c3)cc(C(=O)Nn3cnnc3)c2c1 |  | 10 µM (active)
CCOc1ccc(C(=O)CCC(=O)NC2=NCCS2)cc1 | -0.556% | 
COc1ccccc1-c1c(C)nn2c(C)c(C(C)=O)cnc12 | 0.312% | 
O=C(/C=C/c1ccccc1)N1CCN(Cc2cc(=O)n3nc(-c4ccccc4F)sc3n2)CC1 | 0% | 
O=C(Nc1ccc2c(c1)OCCO2)C1CCCN(c2ncccn2)C1 (centres undefined) |  | 10 µM (active)
Cc1ccccc1-c1nc(CS(=O)(=O)CC(=O)Nc2cc(Cl)cc(Cl)c2)c(C)o1 | -32.8% | 
